Only some compounds are listed: those with a hit (about 3.5% of all), similar ones and a draw of the others.
mHTT CaM bind: mutant huntingtin-calmodulin interaction inhibitors – biochemical, AlphaScreen, primary screen. AlphaScreen His-mHTT/GST-CaM binding, luminescence. inhibition, % at 15 µM. 190,000 compounds, 3.6% hits. AID 1671202, 2021
Pf apPOL block: Pf-apPOL inhibitors, biochemical, fluorescence; AID 1794808, 2022; 210,000 compounds, 0.25% hits; Plasmodium falciparum apicoplast DNA polymerase (apPOL); inhibition, % at 10 µM; Recombinant Pf-apPOL, molecular beacon fluorescence, 1.5 h
Hits are given with their value; - = inactive; . = no result shown; + = active, no number. No stated cut-off is given here; in the data, active means inhibition above about 50%; inactive means the rest.

SMILES	mHTT CaM bind	Pf apPOL block
Cc1ccc(S(=O)(=O)Nc2ccc(Cn3cncn3)cc2)cc1Cl	-	-
COc1ccc(C=C2NC(=O)C3Cc4ccccc4CN3C2=O)cc1 (stereo unspecified)	.	-
O=[N+]([O-])c1ccc(O)c(C=Nc2ccc(Cl)c(Cl)c2)c1	-	-
O=c1[nH]c(-c2ccccc2O)nc2ccccc12	-	-
COc1cc([N+](=O)[O-])cc2c1NC(c1ccc(Br)cc1)C1CC=CC21 (stereo unspecified)	-	-
Cc1ccc(C)n1-c1ccc(Cl)c(O)c1	96.4	-
CCc1cc2c(=O)c(-c3ccc4c(c3)OCCO4)c(C)oc2cc1OC	-	-
COc1ccc(CNCc2ccc(C)cc2C)c(OC)c1	-	-
O=C(Nc1nc2c(s1)CN(C(=O)c1cnn(-c3ccccc3)n1)CC2)c1ccco1	52.7	-
COc1ccc(C2C(C(=O)Nc3ccccc3)=C(C)Nc3nc(-c4ccccc4)nn32)c(OC)c1 (stereo unspecified)	-	-
O=C(O)CCC(=O)Nc1cc(C(=O)O)ccc1Br	-	-
O=[N+]([O-])c1cc2c(cc1C=Nc1ccccc1)OCO2	78.0	-
Cn1nc(C(=O)NCc2ccccc2)c2c1CCN(C(=O)c1cccc(Cl)c1)C2	81	-
O=C(NCc1cccs1)C(=O)Nc1c2c(nn1-c1cccc(Cl)c1)CSC2	69.3	-
COc1cc(CNc2ccc3c(c2)CCC3)c([N+](=O)[O-])cc1OC	71	-
CN(C)c1cccc(C(=O)N2CCC(CCOc3ccc(F)cc3)CC2)c1	93.4	-
COc1ccc(Cl)cc1N(CC(=O)N1CCCCC1)S(=O)(=O)c1ccccc1	-	-
O=C(Cc1c[nH]c2ccccc12)N(Cc1cccs1)C1(C(=O)NC2CCCC2)CCCCC1	-	-
Cc1ccc(S(=O)(=O)N(CC(=O)NCC2CCCO2)Cc2ccccc2)cc1 (stereo unspecified)	-	-
OC(C#CC(O)(c1ccccc1)c1ccccc1)c1ccccc1F (stereo unspecified)	-	87.8
CC1=NOC(=O)/C1=C/c1ccc(OCc2cccc(F)c2)c(Cl)c1	-	-
CC(=O)C[C@H]1c2cc(C(F)(F)F)ccc2S(=O)(=O)N1c1ccc(N(C)C)cc1	-	-
O=C(NCc1ccccn1)C(=O)Nc1cccc(C(F)(F)F)c1	-	-
Fc1cccc(Cl)c1-c1nnc2ccc3ccccc3n12	-	-
CCN1c2cc(C)ccc2-n2cccc2C12CCN(C(=O)Nc1ccccc1Cl)CC2	-	-
SMILES	mHTT CaM bind	Pf apPOL block
COc1cc(C(=O)Oc2ccc(C=Cc3ccncc3)cc2)cc(OC)c1OC	-	-
Cc1c(C(=O)NC2CCCCC2)sc2nc(-c3ccccc3)cn12	-	-
O=C(Cn1cnc(-c2cccs2)cc1=O)N1CCc2ccccc21	-	-
COc1cc(NC(=O)c2ccc(C)cc2Cl)ccc1NC(=O)c1cc2ccccc2o1	-	-
N#CC1=C(N)Oc2n[nH]c(-c3ccccc3)c2C1c1cccc([N+](=O)[O-])c1 (stereo unspecified)	-	-
CCCCN1C(=O)NC(NC(=O)c2ccco2)(C(F)(F)F)C1=O (stereo unspecified)	-	-
Brc1ccc(-n2nnnc2-c2cnn(-c3ccccc3)c2-c2ccccc2)cc1	.	-
O=C(NCc1ccccc1)C1(S(=O)(=O)c2ccc(Cl)cc2)CC1	-	-
CC(C)(C)C(=O)Nc1sc2c(c1C(=O)Nc1ccccn1)CCCC2	-	-
CC1=NN(c2cc(Cl)cc(Cl)c2)C(=O)/C1=C/c1cccn1-c1ccc(S(N)(=O)=O)cc1	52	-
Cc1ccc([C@H]2C[C@H](n3cc(C4CC4)nn3)[C@@H](O)CN2Cc2cccs2)cc1	80	-
Cc1c(C)c(C(=O)NCc2ccccn2)n(Cc2ccc(F)cc2)c1C	-	-
O=C(Oc1ccc2c(c1)OC(=Cc1ccco1)C2=O)c1ccccc1	-	-
Cc1cc(C2C(C#N)=C(N)N(c3cccc(C(F)(F)F)c3)C3=C2C(=O)CCC3)c(C)s1 (stereo unspecified)	61	-
Cc1ccc(C(=O)N2CCc3c(nc4cc(-c5ccccc5Cl)[nH]n4c3=O)C2)s1	-	-
CCOc1ccc(CNC(=O)C2CCCN(C(=O)c3ccccc3Cl)C2)cc1 (stereo unspecified)	-	-
COc1c(O)ccc(C2Oc3ccccc3C3CC(c4cccs4)=NN32)c1[N+](=O)[O-] (stereo unspecified)	55	-
O=C1Nc2ccccc2/C1=N\N1CCN(C2c3ccccc3-c3ccccc32)CC1	+	.
COc1ccc(C)cc1NC(=O)C1CC(=O)N(c2cccc(NC(C)=O)c2)C1 (stereo unspecified)	-	-
C=CCn1c(SCc2ccccc2)nc2sc(CC)cc2c1=O	-	-
O=C(Cc1nc(-c2ccccc2)n[nH]1)Nc1ccc(F)cc1	-	-
Cc1ccc(NC(=O)c2c(-c3c(Cl)cccc3Cl)noc2C)c([N+](=O)[O-])c1	-	-
CC(=O)NC1C(O)OC(CO)C(O)C1O (stereo unspecified)	.	-
COc1ccc(C(=O)Nc2c3c(nn2-c2cccc(Cl)c2)CSC3)cc1OC	57.0	-
COc1cccc(Nc2ccc3noc4c3c2C(=O)c2ccccc2-4)c1	58.0	-
SMILES	mHTT CaM bind	Pf apPOL block
CCOc1ccc(-c2nc(C(=O)NC3CC3)cs2)c(F)c1	-	-
O=C(CC(=O)c1ccc([N+](=O)[O-])cc1)Nc1ccc2c(c1)OCO2	51	-
COc1ccc(NC2C3CC4CC(C3)CC2C4)cc1OC (stereo unspecified)	62	-
CCCCN(CC)CCCNC(=O)c1csc2c1CCCCC2	-	-
CCCNC(=O)C1c2ccccc2CC(=O)N1C(C)C (stereo unspecified)	-	-
O=C(NCc1cc(-c2ccco2)on1)c1ccc(F)c(F)c1	-	-
O=C1CSC(=O)N1CC(O)COc1ccc(OCC(O)CN2C(=O)CSC2=O)cc1 (stereo unspecified)	-	70
Cc1cccc(NCN2C(=O)S/C(=C\c3ccc(F)cc3)C2=O)c1	55	-
CN(C)c1ccc(/C=N/NC(=S)N/N=C/c2ccc(N(C)C)cc2)cc1	+	.
CC1CCN(Cc2cc(Br)c(O)c3ncccc23)CC1	100	-
COc1ccc(Cc2ccc(OC)cc2)cc1	-	-
CCOc1cc(/C=C2/C(=O)ON=C2C)ccc1OCc1ccc(Cl)cc1	-	-
COC(CNC(=O)c1ccc(NCC2CCCO2)c([N+](=O)[O-])c1)OC (stereo unspecified)	-	-
COc1cccc(CN2CCc3c(cc(C(=O)Nc4cc(OC)cc(OC)c4)n3C)C2)c1	62	-
Cc1cc(C)c(S(=O)(=O)N2CCC(c3noc(-c4ccccc4)n3)CC2)c(C)c1	100	-
CCCn1cc(-c2ccncc2)cc1C(=O)N1CCN(C)CC1	-	-
CSC1=NC=C(C#N)C2=NC(c3ccc4c(c3)OCO4)NN12 (stereo unspecified)	.	-
CCOc1ccc(C(=O)N2CCN(c3ccc([N+](=O)[O-])cc3)CC2)cc1Cl	-	-
Cc1oc(C(=O)O)cc1COc1cccc2cccnc12	74	-
Cn1cc(CN2CCC(C(=O)NCCCN3CCCC3)CC2)c2cc(Cl)ccc21	55	-
CCCc1ccc(Oc2c(C)oc3c(C)c(O)ccc3c2=O)cc1	-	-
Cc1ccc([C@H]2C[C@H](O)[C@@H](n3cc(C4CC4)nn3)CN2CC2CCCCC2)cc1	86	-
